Compound activity: PubChem BioAssay, National Center for Advancing Translational Sciences (NCATS)
LASV entry inh = inhibitors of Lassa virus binding or cell entry; Lassa virus pseudotype entry inhibition, cell reporter; Potency, µM (top dose mostly 37.9 µM), for inactives: at the top dose activity change, negative = inhibition, usual class: inhibitors; actives 1.2% (n = 300,000); AID 540256; calls by dose curve; tested in HEK293 cells; further: potency means the concentration at half of the fitted maximal effect; on the % scale 0 is the no-effect control and ±100 the full control effect; nearly all actives have a fitted effect of over 50% in size
HCV inhibitor = blocks hepatitis C virus; actives 3.4% (n = 340,000); AID 651820; Potency, µM (top dose mostly 41.8 µM), for the others: top-dose activity change, negative = inhibition, usual class: inhibitors; Huh7.5.1 HCVcc-Cre infection, luciferase reporter, 44 h; active means well fitted inhibition curve with a large enough effect; inconclusive means small, poorly fitted or top-dose-only effect, or another doubt; inactive means no such curve, though single readings can be large or run the other way; further: potency means the concentration at half of the fitted maximal effect; on the % scale 0 is the no-effect control and ±100 the full control effect
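Compounds are dispensed onto cells plated 4 h earlier at 1,000 per well, with HCVcc-Cre virus (about 0.5 moi) added next. Following 44 h of culture, luminescent signal is measured for 15 sec after 15 min with substrate at room temperature.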
Shiga inhibitor = Shiga toxin inhibition; Vero cells, Shiga toxin protein synthesis inhibition reporter; inhibition, % at 38.7 µM; actives 9.2% (n = 290,000); in the data active means inhibition mostly above about 28%, no sharp cut-off; inactive means mostly below about 43%; further: 0% is about no effect
MARV entry inh = inhibitors of Marburg virus binding or cell entry; actives 1.8% (n = 300,000); Marburg virus pseudotyped entry inhibition, cell reporter; AID 540276; Potency, µM (series often up to 37.8 µM), for inactives: at the top dose activity change, negative = inhibition, usual class: inhibitors; calls by dose curve; tested in HEK293 cells; further: potency means the concentration at half of the fitted maximal effect; on the % scale 0 is the no-effect control and ±100 the full control effect
CHX counter = affects cycloheximide protein synthesis inhibition readout, counter-screen; cell reporter, cycloheximide protein synthesis inhibition counterscreen; max response, %; actives 12% (n = 300,000); in the data active means max response mostly above about 13%, no sharp cut-off; inactive means mostly below about 14%; further: read at 38.3 µM for the half of the compounds with a filed dose; 0% is about no effect
FMDV inh = antivirals against foot and mouth disease virus; FMDV antiviral cell-based qHTS; Potency, µM (series often up to 57.9 µM), without a hit: at the highest dose activity change, negative = inhibition, hits mostly inhibitors; actives 1.2% (n = 410,000); calls by dose curve; tested in HEK293T cells; further: read-out not given here; potency means the concentration at half of the fitted maximal effect; on the % scale 0 is the no-effect control and ±100 the full control effect; nearly all actives have a fitted effect of over 45% in size
Numbers without * were called inactive; ? = inconclusive; · = not tested or not shown; [ ] = remark or other dose. This is a sample that favours compounds with a hit; in the whole collection about 13% have one here.

SMILES	LASV entry inh	HCV inhibitor	Shiga inhibitor	MARV entry inh	CHX counter	FMDV inh
COCCN1CCn2c(nc3cc([N+](=O)[O-])ccc32)C1	·	6%	-4	·	-3	-5%
O=[N+]([O-])c1ccc(CSc2nc3ccccc3o2)cc1	7%	-15%	121*	?	36*	9%
COC(=O)c1sc(NC(=O)/C=C/c2ccc(C)cc2)nc1C	6%	13%	14	?	9	18%
c1ccc(Nc2cccc(Nc3ccccc3)c2)cc1	?	39%	78*	?	44*	20%
Cn1c(=O)c2c(ncn2CC(=O)NC[C@H]2O[C@@H](n3cnc4c(N)ncnc43)[C@H](O)[C@@H]2O)n(C)c1=O	·	12%	·	·	·	-21%
O=C(Nc1ccccc1)Nc1ccc(F)c([N+](=O)[O-])c1	-11%	?	46*	?	45*	?
Cc1cc(C(=O)OCC(=O)Nc2cc(S(=O)(=O)N(C)C)ccc2Cl)c2ccccc2n1	-24%	12%	86*	13%	22	-21%
CCNS(=O)(=O)c1ccc(CCC(=O)Nc2ccc3c(c2)OCO3)cc1	18%	-24%	13	?	-1	-1%
Cc1cccc(NC(=O)Cc2cccs2)n1	26%	8%	69*	?	33*	75%
C[C@H](CO)N1C[C@H](C)[C@@H](CN(C)S(=O)(=O)c2cccs2)Oc2c(NC(=O)Cc3ccccc3)cccc2C1=O	·	?	·	·	·	16%
O=C(NN=C1CCCC1)c1n[nH]c2c1CCC2	-27%	1%	27	0%[46.1 µM]	24*	52%
Cc1cc(C(=O)N/N=C2\CC(=O)c3ccccc32)c(C)n1-c1ccc(F)cc1	·	-29%	41*	·	23*	34%
CCN(CC)S(=O)(=O)c1cc(NC(=O)COC(=O)c2c(C)noc2C)ccc1C	·	14µM*	·	·	·	0%
CCn1nnnc1SCC(=O)N1N=C(c2cccs2)CC1c1cccs1 (stereo not drawn)	-25%	-2%	·	10%	·	46%
CCCN(Cc1cccs1)C(=O)Nc1cc(Cl)c(OC)cc1OC	-18%[46.1 µM]	·	·	-4%[46.1 µM]	·	1%
Cc1c(Cl)cccc1NC(=O)CSCC(N)=O	34%	13%	-4	-1%	-3	·
C=CCN1C=C2C(=O)C(C)(OC(=O)c3cccs3)C(=O)C=C2C=C1CCCC(=O)OC (stereo not drawn)	·	0%	-9	·	-4	-1%
CCN1CCN(C(c2ccccn2)c2c(NC(=O)c3ccccc3)sc(C)c2C)CC1 (stereo not drawn)	?	?	-16	10µM*	-5	?
Fc1ccccc1NC(=S)N1CCCCC1	21%	19%	4	27%	-1	-1%
Nc1cccc(Nc2ccccc2)c1	24%[46.1 µM]	5%	5	5%[46.1 µM]	6	-2%
Cc1cc(NC(=O)c2cccc(Oc3ccccc3)c2)n[nH]1	·	-23%	91*	·	29*	32%
COc1cccc(CNc2nc3ccccc3n2CCN2CCCCC2)c1	5%	-28%	-18	?	0	-30%
CC1(C)Cc2c(cnn2-c2ccc(F)cc2)C(NC(=O)C2=NNC(=O)CC2)C1 (stereo not drawn)	·	3%	39*	·	29*	6%
NC(=O)C1=C[C@H](C2CCCCC2)C[C@H](OCc2ccc(CO)cc2)O1	·	8%	63*	·	50*	20%
C/C(=N\NS(=O)(=O)c1ccc([N+](=O)[O-])cc1)c1ccc2c(c1)OCO2	24%[46.1 µM]	23%	-8	8%[46.1 µM]	7	18%
SMILES	LASV entry inh	HCV inhibitor	Shiga inhibitor	MARV entry inh	CHX counter	FMDV inh
Cc1ccc(N(Cc2cccs2)C(=O)c2ccccc2)cc1	-20%[46.1 µM]	·	·	-26%[46.1 µM]	·	-16%
CCOc1ccc(NS(=O)(=O)c2ccc(C(=O)NCC(c3ccco3)N3CCCC3)cc2)cc1 (stereo not drawn)	·	-12%	·	·	·	5%
CCn1cc(C(=O)N(C)Cc2ccc(OC(F)F)cc2)c(=O)c2ccc(C)nc21	·	-6%	-6	·	-4	5%
Cc1cccc(C)c1NC(=O)C(c1cc2ccccc2o1)N1CCC(c2ccccc2)CC1 (stereo not drawn)	·	·	·	·	·	-21%
O=C(N/N=C/C1=C(N2CCOCC2)C(=C\c2ccccc2)/CC1)Nc1ccccc1	-5%	?	-4	?	-2	-1%
CCCC(NS(=O)(=O)c1ccc(-c2ccc(=O)[nH]n2)s1)c1cccs1 (stereo not drawn)	?	-20%	23*	?	23*	0%
CCn1c(SCC(=O)N2CCCc3ccccc32)nc2c(c1=O)SC(C)C2 (stereo not drawn)	·	?	-2	·	-1	-25%
O=C(Nc1cccc(-c2cnc3ccccc3n2)c1)c1ccco1	1%	?	100*	?	55*	-17%
CCCCN(Cc1ccco1)C(=O)c1cc2c(=O)[nH]c3ccc(C)cc3c2s1	·	?	7	·	6	-8%
